In the supplement of paper PMC3414501:
Structures can show the parent of a compound that is named as a salt.

Experiments:
[1] = tested on: S. cerevisiae SK1 pCDA2-eGFP (USY613), sporulating; assay: CDA2-GFP sporulation assay sensitivity score (z-score vs DMSO controls); higher = stronger inhibition of sporulation, active = hit call of the paper;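 also: active if sensitivity score above 5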
[2] = tested on: S. cerevisiae AD1-9 (efflux-pump deficient), vegetative growth in YPD; assay: growth sensitivity score (doubling time z-score vs DMSO controls); higher = slower growth, strongly negative scores also mark growth inhibition (complete suppression), active = hit call of the paper
Procedure, shortened: (§1)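 Yeast (Saccharomyces cerevisiae BY4741 and AD1-9) was grown in rich medium in microtiter plates from a starting OD600 of 0.065, with optical density read every 15 min over 24 hours. The growth sensitivity score was the difference between compound and solvent-only means, divided by the solvent-only standard deviation. Every experiment had eight solvent-only wells.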

[3] = tested on: S. cerevisiae BY4741 (wild-type), vegetative growth in YPD; assay: as above
Procedure, shortened: as §1

Compound | CDA2-GFP sporulation assay sensitivity score [1] | growth sensitivity score [2] | growth sensitivity score [3]
C[C@@H]1C[C@H]2[C@@H]3C[C@H](F)C4=CC(=O)C(Cl)=C[C@]4(C)[C@@]3(F)[C@@H](O)C[C@]2(C)[C@@]1(O)C(=O)CO [Halometasone monohydrate] (stock concentration (mM, diluted 1:100): 10) | 0.27 (inactive) | 2.32 (active) | -0.26 (inactive)
CN1CCc2cc(Cl)c(O)cc2[C@@H](c2ccccc2)C1 (stock concentration (mM, diluted 1:100): 9.9) | 15.9 (active) | 0.38 (inactive) | -0.55 (inactive)
CN(C)CCC(c1ccc(Cl)cc1)c1ccccn1 (centres undefined) [Chlorpheniramine] (stock concentration (mM, diluted 1:100): 10) | -1.3 (inactive) | -0.6 (inactive) | -0.56 (inactive)
CCOC(=O)C1=C(COCCN)NC(C)=C(C(=O)OC)C1c1ccccc1Cl (centres undefined) [Amlodipine base] (stock concentration (mM, diluted 1:100): 13.9) | 5.4 (active) |  | 14.2 (active)
CC(=O)OCC(=O)NCCCOc1cccc(CN2CCCCC2)c1 [Roxatidine acetate hydrochloride] (stock concentration (mM, diluted 1:100): 9.1) | 0.57 (inactive) | -0.42 (inactive) | -1.51 (inactive)
CN(C)[C@@H]1C(O)=C(C(=O)NCN2CCCC2)C(=O)[C@@]2(O)C(O)=C3C(=O)c4c(O)cccc4[C@@](C)(O)[C@H]3C[C@@H]12 [Rolitetracycline] (stock concentration (mM, diluted 1:100): 10) |  | -1.77 (inactive) | -1.17 (inactive)
CN(C)CCOC(C)(c1ccccc1)c1ccccn1 (centres undefined) [Doxylamine succinate] (stock concentration (mM, diluted 1:100): 10) | -0.3 (inactive) | -0.68 (inactive) | 1.39 (inactive)
CN1CCN(CCCN2c3ccccc3Sc3ccc(Cl)cc32)CC1 [Prochlorperazine] (stock concentration (mM, diluted 1:100): 10.4) | 2.72 (inactive) |  | 146 (active)
CC(=O)CCCCn1cnc2c1c(=O)n(C)c(=O)n2C [Lomifylline] (stock concentration (mM, diluted 1:100): 10) | -2.21 (inactive) | -0.96 (inactive) | 0.79 (inactive)
CC1CNc2c(cccc2S(=O)(=O)N[C@@H](CCCNC(=N)N)C(=O)N2CC[C@@H](C)C[C@@H]2C(=O)O)C1 (some centres undefined) [Argatroban] (stock concentration (mM, diluted 1:100): 10.1) | -1.04 (inactive) | -2.07 | -0.6 (inactive)
NC[C@H]1CC[C@H](C(=O)Oc2ccc(CCC(=O)O)cc2)CC1 [Cetraxate hydrochloride] (stock concentration (mM, diluted 1:100): 9) | -0.06 (inactive) | -0.24 (inactive) | 1.25 (inactive)
CCCN1CCCC[C@H]1C(=O)Nc1c(C)cccc1C [Ropivacaine hydrochloride] (stock concentration (mM, diluted 1:100): 7.7) | 3.5 (inactive) | -2 (inactive) | -0.74 (inactive)
Clc1ccc2c(c1)CCc1cccnc1C2=C1CCNCC1 [Desloratadine] (stock concentration (mM, diluted 1:100): 10) | 8.67 (inactive) | 60.1 (active) | -0.47 (inactive)
C[C@]12CCC(=O)C=C1CC[C@@H]1[C@@H]2C(=O)C[C@@]2(C)[C@H]1CC[C@]2(O)C(=O)CO [Cortisone] (stock concentration (mM, diluted 1:100): 10) | 2.53 (inactive) | 0.78 (inactive) | -0.57 (inactive)
OCCOCCN1CCN(C2=Nc3ccccc3Sc3ccccc32)CC1 [Quetiapine hemifumarate] (stock concentration (mM, diluted 1:100): 7.7) | 9.6 (active) | 0.31 (inactive) | 1.12 (inactive)
Cc1cccc(CCN2CCC(C(=O)c3ccc(NS(C)(=O)=O)cc3)CC2)n1 (stock concentration (mM, diluted 1:100): 9.9) | -0.99 (inactive) |  | -0.44 (inactive)
COCc1c(C(C)C)nc(C(C)C)c(/C=C/[C@@H](O)C[C@@H](O)CC(=O)O)c1-c1ccc(F)cc1 [Cerivastatin] (stock concentration (mM, diluted 1:100): 10) | 0.79 (inactive) |  | 28.6 (active)
CC[N+](C)(CC)CCOC(=O)C(O)(c1ccccc1)C1CCCCC1 (centres undefined) [Oxyphenonium bromide] (stock concentration (mM, diluted 1:100): 10) | 0.76 (inactive) | -1.02 (inactive) | 0.39 (inactive)
